# Mtb UGM inh: blocks M. tuberculosis UGM enzyme; P9WIQ1; purified UGM, fluorescence polarization probe displacement; inhibition, % at 10 µM; hit rate 0.06% among 320,000; in the data active means inhibition above about 10%, passing the limit was not always enough
# Rv3671c inh: inhibits the M. tuberculosis serine protease Rv3671c; AID 2606; hit rate 0.048% among 320,000; inhibition, % at 5.96 µM; P9WHR9; in the data active means inhibition above about 38%;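 further: extracellular domain of Rv3671c used as enzyme; 0% = enzyme with DMSO and 100% = no enzyme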
# RecA splice inh: blocks M. tuberculosis RecA intein splicing; cell-free RecA intein splicing, fluorescence; inhibition, % (concentration not given with the values); hit rate 0.75% among 290,000; AID 2221; in the data active means inhibition above about 30%;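 further: 0% = vehicle wells and 100% = reference inhibitor control wells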
# Target sequence (P9WHJ3 whole entry, looked up, canonical isoform): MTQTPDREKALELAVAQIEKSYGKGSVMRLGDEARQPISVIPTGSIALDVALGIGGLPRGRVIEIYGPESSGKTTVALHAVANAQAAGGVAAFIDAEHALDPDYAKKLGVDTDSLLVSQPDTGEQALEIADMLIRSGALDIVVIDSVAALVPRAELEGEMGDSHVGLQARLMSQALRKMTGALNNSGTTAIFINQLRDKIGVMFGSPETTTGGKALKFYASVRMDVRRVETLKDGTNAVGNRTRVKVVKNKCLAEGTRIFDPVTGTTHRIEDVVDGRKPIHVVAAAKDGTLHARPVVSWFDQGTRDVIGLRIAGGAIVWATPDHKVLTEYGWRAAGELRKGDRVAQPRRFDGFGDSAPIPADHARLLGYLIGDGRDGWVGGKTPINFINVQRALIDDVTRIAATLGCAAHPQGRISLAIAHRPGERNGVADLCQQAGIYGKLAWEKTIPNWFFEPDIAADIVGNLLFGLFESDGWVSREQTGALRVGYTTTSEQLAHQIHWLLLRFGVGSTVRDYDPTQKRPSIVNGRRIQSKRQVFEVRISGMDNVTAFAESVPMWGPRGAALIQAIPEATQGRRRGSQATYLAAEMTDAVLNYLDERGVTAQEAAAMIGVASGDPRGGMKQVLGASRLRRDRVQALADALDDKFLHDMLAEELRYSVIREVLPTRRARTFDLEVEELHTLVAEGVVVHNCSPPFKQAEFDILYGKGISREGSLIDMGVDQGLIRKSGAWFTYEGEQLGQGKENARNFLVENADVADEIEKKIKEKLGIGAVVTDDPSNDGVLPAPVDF
# Mtb BioA inh: inhibitors of Mycobacterium tuberculosis BioA enzyme | hit rate 0.096% among 360,000 | inhibition, % at 9.99 µM | purified M. tuberculosis BioA enzyme, plate reader; in the data active means inhibition above about 40%
# Y pestis TopoI: blocks Yersinia pestis topoisomerase I activity. Y. pestis Topo-I cleavage product accumulation, plate reader. activity, % at 10 µM. hit rate 0.064% among 360,000. AID 504884; in the data active means activity above about 50%, passing the limit was not always enough
# FadD28 FP inh: inhibitors of Mycobacterium tuberculosis FadD28 bisubstrate binding | FadD28 bisubstrate probe binding, fluorescence polarization | hit rate 0.22% among 360,000 | inhibition, % at 12.5 µM; in the data active means inhibition above about 8.5%, passing the limit was not always enough
# Numbers without * were called inactive; i = inactive; · = no result shown; ! = not confirmed by another sample. A selection: hits, their analogues and other compounds. The true share with any hit is near 0.82%.
SMILES,Mtb UGM inh,Rv3671c inh,RecA splice inh,Mtb BioA inh,Y pestis TopoI,FadD28 FP inh
Cc1ccc(NC(=S)/C(=C(\[O-])c2ccc(C)c([N+](=O)[O-])c2)[n+]2ccccc2)cc1C,1,-5,8,·,·,·
C/C(CC(=O)Nc1ccc(Cl)cc1)=N\NC(=O)C(=O)N1CCCCC1,-1,-2,78*,·,5,-1
CN1CCN(C(=O)C[C@H]2CC[C@H]3[C@@H](COC[C@@H](O)CN3C(=O)Cc3ccccc3)O2)CC1,·,·,·,-1,·,·
O=C(COC(=O)c1cccc(NS(=O)(=O)c2ccc(F)c(F)c2)c1)NC(=O)NC1CCCCC1,-2,-62,4,2,7,32*
Cc1c(C#N)c(NC(=O)CCl)n(Cc2cccs2)c1C,-1,4,65*,·,-3,0
CC(=O)c1[nH]c(C)c(C(=O)N2CCCC(Nc3ccc(C(C)C)cc3)C2)c1C (centres undefined),·,·,-3,0,5,1
COC(=O)c1scc(C)c1NC(=O)/C=C/C(=O)O,-1,3,-1,·,4,-3
O=[N+]([O-])c1ccc2nc[nH]c2c1,·,·,·,-2,0,-2
O=c1[nH]nc(Sc2ncnc3sccc23)n1CCc1ccccc1,1,0,31*,0,-6,-2
CC(C)NC(=O)Nc1ccc2c(c1)C(=O)N([C@H](C)CO)C[C@H](C)[C@H](CN(C)C(=O)NC1CCCCC1)OCCCC[C@@H](C)O2,·,·,·,1,·,·
CN1CCN(C(=O)C[C@H]2CC[C@H]3[C@@H](COC[C@H](O)CN3Cc3ccc4c(c3)OCO4)O2)CC1,·,·,·,0,·,·
O=C(NCCSc1ccc(Cl)cc1)c1ccc(CN2CCOCC2)cc1,2,1,-6,·,14,-2
O=C(CNC1=NCCC1)c1ccc(Cl)cc1,-1,-7,45*,·,-5,-2
N#CCCN(C(=O)CCl)c1cccc(Cl)c1,-2,10,45*,1,0,0
Cn1cnc([N+](=O)[O-])c1Oc1cccc2ccccc12,2,-3,36*,·,-6,0
Cc1[nH]n(-c2cccc3ccccc23)c(=O)c1/C=N/NC(=O)c1cccc([N+](=O)[O-])c1,5,-6,10,-1,-5,-3
O=C(Cn1nnc(-c2ccccc2)n1)NNC(=O)c1ccc(Br)cc1,1,5,0,·,56*,-4
CCN1C(=O)NC(=O)/C(=C\c2cn(CC(=O)N3CCCC3)c3ccccc23)C1=O,52*,-13,4,-3,8,·
O=C1C(=Cc2ccc(Br)o2)C(=O)c2ccccc21,1,0,·,1,-31,41*
C=Cc1c(C)c2cc3[nH]c(cc4nc(cc5nc(cc1[nH]2)C(C)=C5CCC(=O)O)C(CCC(=O)O)=C4C)c(C)c3C=C,-3,32,22,1,0,43*!
Cc1[nH]n(-c2ncc(-c3ccc(Cl)cc3)s2)c(=O)c1C(c1ccc(Cl)cc1)C(C#N)C#N (centres undefined),4,8,7,·,-11,4
CCc1ccc(C(=O)NNC(=S)Nc2ccc(S(N)(=O)=O)cc2)s1,2,-5,63*,·,3,1
O=C(NCCSCc1ccc(Cl)cc1Cl)c1ccc(CN2CCOCC2)cc1,1,-3,5,1,36,43*
CC(=O)Nc1ccc(-c2ccnc3c2CC(C(=O)Nc2ccc4c(c2)OCO4)O3)cc1 (centres undefined),·,·,·,0,5,-3
Cc1noc(C)c1NC(=O)Nc1ccc2c(c1)CC(=O)N([C@@H](C)CO)C[C@H](C)[C@H](CN(C)C(=O)Nc1ccc(F)cc1)O2,·,·,·,-5,·,·
SMILES,Mtb UGM inh,Rv3671c inh,RecA splice inh,Mtb BioA inh,Y pestis TopoI,FadD28 FP inh
COC(=O)CCCCCN1C(=O)/C(=C\c2ccncc2)SC1=S,-5,2,34*,·,-6,2
CCc1nnc(NC(=O)c2nc(Cl)ccc2Cl)s1,0,·,8,-3,2,-2
CC1(C)CC(=O)C2=C(C1)Nc1[nH]n(-c3ccccc3)c(=O)c1C2c1ccc2c(c1)OCO2 (centres undefined),·,·,69*,-2,4,-3
COc1ccc(N=C2NC(=O)/C(=C/c3ccc(O)c(OC)c3)S2)cc1,-1,6,1,·,-19,12*
CC1=NN(c2ccccc2)C(=O)/C1=C\c1cn(C)c2ccccc12,1,11,39*,-1,8,0
CNC(=O)c1cc(C(=O)c2ccc(F)cc2Cl)c[nH]1,1,-9,-1,-1,3,-2
COCc1[nH]nc2c1C(c1ccc(F)cc1F)C(C#N)=C(N)O2 (centres undefined),4,-3,25,-2,0,-1
